Screens deposited in PubChem BioAssay by National Center for Advancing Translational Sciences (NCATS).
D1 antag = antagonists of human D1 dopamine receptor. HEK293 TREx D1 cells, calcium flux, dopamine EC80; stronger effect = lower value. P21728. actives 3.2% (n = 360,000). activity change, negative = inhibition, % at 10 µM. AID 504652; in the data active means activity change below about -30%; further: on the % scale 0 is the no-effect control and ±100 the full control effect
Target sequence (P21728 whole entry, looked up): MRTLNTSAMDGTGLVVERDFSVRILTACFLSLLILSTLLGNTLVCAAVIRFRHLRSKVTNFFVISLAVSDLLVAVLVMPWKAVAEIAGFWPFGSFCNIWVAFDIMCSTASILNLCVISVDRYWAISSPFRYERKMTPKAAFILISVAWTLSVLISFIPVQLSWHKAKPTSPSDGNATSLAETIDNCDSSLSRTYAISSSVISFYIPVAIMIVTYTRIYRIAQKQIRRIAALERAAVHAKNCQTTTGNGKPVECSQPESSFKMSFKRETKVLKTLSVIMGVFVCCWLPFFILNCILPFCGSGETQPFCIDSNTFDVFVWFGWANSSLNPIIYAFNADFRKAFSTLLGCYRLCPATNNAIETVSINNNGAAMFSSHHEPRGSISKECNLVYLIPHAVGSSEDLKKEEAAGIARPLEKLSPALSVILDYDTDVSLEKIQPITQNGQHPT
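HEK293 T-REx cells expressing inducible, force-coupled D1 receptor; no-wash Ca dye, 30–90 min RT. Cmpd → 180 s read at 1 Hz → EC80 DA → 180 s read.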
D1 potentiator = human D1 dopamine receptor positive modulation | P21728 | HEK293 TREx D1 cells, calcium flux, dopamine EC20 potentiation | potentiation, % at 10 µM | actives 0.036% (n = 360,000) | AID 504651; in the data active means potentiation above about 30%; further: 0% is about no effect
TRHR ag = agonists of human TRH receptor; actives 0.18% (n = 360,000); P34981; TRHR cells, calcium flux fluo-8, FDSS agonist mode; activation, % at 2 µM; further: 0% is about no effect
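Read-out: compound-evoked intracellular calcium rise in TRHR cells, fluo-8 dye, kinetic FDSS fluorescence at 1 s/cycle following a 10-cycle baseline. Cells cultured overnight before dye loading (30 min–1.5 h, RT).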
TRHR PAM = TRH receptor (human) allosteric enhancement. P34981. enhancement, % at 2 µM. actives 0.66% (n = 360,000). TRHR cells, fluo-8 calcium fluorescence, EC20 TRH enhancement. AID 493056; in the data active means enhancement above about 30%; further: 0% is about no effect
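Enhancer read-out: after compound pinning and an initial kinetic agonist-mode read, an EC20 of TRH (10 nM final) was injected and fluo-8 calcium signal (Ex 480/Em 530) followed at 1 s/cycle for 100 cycles in TRHR-expressing cells.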
D1 agonist = agonists of human D1 dopamine receptor. HEK293 T-REx D1 cells, calcium flux, agonist mode. AID 504660. activation, % at 2 µM. P21728. actives 1% (n = 360,000); further: 0% is about no effect
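Tetracycline-induced HEK293 TREx D1 cells, force-coupled to calcium signalling, were dye-loaded with a no-wash calcium kit. Compound was pin-added after a 10 s baseline. Fluorescence was read kinetically at 1 cycle/s for 180 s, with calcium rises flagged as agonism.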
An asterisk follows results filed as active; ! = not confirmed by another sample. The list is not random: actives were taken first. Their share in the collection is about 4.6%. Unless noted, no stated cut-off is given here; in the data, active means activation above about 30%; inactive means the rest.

How did COc1ccc(NC(=O)CCc2c(C)nc3c(c2C)c(=O)n(C)c(=O)n3C)c(OC)c1 do in these assays?
D1 antag: -7.1; D1 potentiator: -4.5; TRHR ag: -0.3; TRHR PAM: -2.5; D1 agonist: 0.7

How did CCOC(=O)N1CCc2c(sc3c2c(=O)n(Cc2ccccc2)c(=O)n3CC(=O)Nc2ccccc2F)C1 do in these assays?
D1 antag: -4.4; D1 potentiator: -0.8; TRHR ag: 1.1; TRHR PAM: -2.6; D1 agonist: 1.9

How did Cc1ccc(NC(=O)CN2C(=O)c3cccnc3Sc3ccccc32)cc1C do in these assays?
D1 antag: -9.6; D1 potentiator: -4.8; TRHR ag: -0.5; TRHR PAM: 32.7*; D1 agonist: -0.8

What do the screens show for `O=C(Cc1ccc(-c2ccccc2)cc1)NCCS(=O)(=O)N1CCN(c2ccccc2F)CC1`?
D1 antag: 11.0; D1 potentiator: 0.1; TRHR ag: 0.1; TRHR PAM: 14.3; D1 agonist: 8.0

What do the screens show for `COc1ccc(-c2cnc(C)o2)cc1S(=O)(=O)Nc1ccc(C)c(F)c1`?
D1 antag: 9.5; D1 potentiator: 0.5; TRHR ag: 0.5; TRHR PAM: -4.2; D1 agonist: 3.6

Results for O=C(COc1ccc(Nc2ccccc2)cc1)OCC(=O)N1CCCCC1 ?
D1 antag: -36.5*; D1 potentiator: -3.2; TRHR ag: -1.5; TRHR PAM: -3.7; D1 agonist: 10.9

What do the screens show for `N#C/C(=C\c1ccc(N2CCOCC2)o1)c1nc2ccccc2[nH]1`?
D1 antag: -19.8; D1 potentiator: -1.5; TRHR ag: -0.4; TRHR PAM: 2.6; D1 agonist: 63.8*

Results for CCOc1ccc(N(CC(=O)Nc2ccc(C)c(C)c2)S(C)(=O)=O)cc1 ?
D1 antag: -0.7; D1 potentiator: 1.6; TRHR ag: -0.8; TRHR PAM: -1.6; D1 agonist: 0.3

How did CCCCCc1ccc(OCCC[n+]2ccccc2)c(CCCCC)c1 do in these assays?
D1 antag: -20.6; D1 potentiator: -8.9; TRHR ag: 1.0; TRHR PAM: -7.4; D1 agonist: 159.5*

How did COc1ccc(S(=O)(=O)NC2CCN(C#N)CC2)cc1 do in these assays?
D1 antag: -11.2; D1 potentiator: -0.8; TRHR ag: 1.6; TRHR PAM: -0.4; D1 agonist: -0.4

Results for CC/C(=C(\c1ccc(O)cc1)c1ccc(OCCN(C)C)cc1)c1ccccc1 ?
D1 antag: 9.4; D1 potentiator: -2.4; TRHR ag: 1.2; TRHR PAM: 7.9; D1 agonist: 15.3

Results for O=C(NC(=O)N1CCN(c2cccc(Cl)c2)CC1)c1ccccc1 ?
D1 antag: -28.6; D1 potentiator: -11.3; TRHR ag: -0.2; TRHR PAM: -5.2; D1 agonist: 4.1

How did CC(=O)c1ccc(Nc2cc(C)nc3c(C)cccc23)cc1 do in these assays?
D1 antag: -31.2*; D1 potentiator: -3.0; TRHR ag: 0.9; TRHR PAM: -19.1; D1 agonist: 9.7

How did COc1ccccc1NC(=O)NC1CCCc2ccccc21 (stereo unspecified) do in these assays?
D1 antag: -5.1; D1 potentiator: -4.3; TRHR ag: -0.1; TRHR PAM: -0.4; D1 agonist: 2.0

What do the screens show for `CCN(C(=O)Cn1c(=O)n(CCCS(=O)(=O)C2CCCCC2)c(=O)c2ccccc21)c1cccc(C)c1`?
D1 antag: 6.8; D1 potentiator: 4.5; TRHR ag: 0.1; TRHR PAM: -18.9; D1 agonist: 0.5

How did CCN1Cc2c(/C=C/c3ccccc3)nc3ccc(OC)cc3c2N(c2cccc(Cl)c2)C1 do in these assays?
D1 antag: -62.9*; D1 potentiator: -13.1; TRHR ag: 4.6; TRHR PAM: -3.8; D1 agonist: 6.3

What do the screens show for `COc1ccccc1NC(=O)CSc1n[nH]c(-c2cccnc2)n1`?
D1 antag: 5.3; D1 potentiator: 1.1; TRHR ag: 0.2; TRHR PAM: -0.4; D1 agonist: 0.0

How did N#C/C(=C\c1ccc(O)cc1)C(=O)NCc1cccc(Cl)c1 do in these assays?
D1 antag: -20.8; D1 potentiator: -10.2; TRHR ag: -1.4; TRHR PAM: 12.7; D1 agonist: 53.1*

Results for Cc1ccc(C)c2sc(NC(=O)CN3C(=O)CCC3=O)nc12 ?
D1 antag: -45.3*; D1 potentiator: 7.5; TRHR ag: -1.0; TRHR PAM: 18.8; D1 agonist: 2.8

How did O=C(CCC(=O)N1CCOc2ccc(Cl)cc21)NCCCN1CCC(Cc2ccccc2)CC1 do in these assays?
D1 antag: -41.1*; D1 potentiator: -19.1; TRHR ag: 1.0; TRHR PAM: 8.0; D1 agonist: 12.6

What do the screens show for `CCc1cccc(NC(=O)CCS(=O)(=O)c2ccc(C)cc2)c1`?
D1 antag: 3.7; D1 potentiator: -4.1; TRHR ag: -1.4; TRHR PAM: 19.5; D1 agonist: -0.7

How did CCC1=Nc2cc(C(=O)NCCN3CCCC3)ccc2Sc2ccccc21 do in these assays?
D1 antag: -30.4*; D1 potentiator: -7.8; TRHR ag: 1.1; TRHR PAM: 4.1; D1 agonist: 16.3

Results for O=C(NCCCN1CCN(c2ccccc2F)CC1)c1cc2c(s1)-c1ccccc1OC2 ?
D1 antag: -45.7*; D1 potentiator: -7.0; TRHR ag: 0.1; TRHR PAM: -6.5; D1 agonist: 5.1

What do the screens show for `Cn1cc(Cl)c(C(=O)Nc2cnn(Cc3ccc(F)cc3)c2)n1`?
D1 antag: -41.8*; D1 potentiator: -4.0; TRHR ag: -0.1; TRHR PAM: 11.9; D1 agonist: 5.3

How did O=C(COC(=O)CCc1nc2ccccc2c(=O)[nH]1)Nc1ccccc1Cl do in these assays?
D1 antag: -41.1*; D1 potentiator: 5.4; TRHR ag: -1.1; TRHR PAM: 8.8; D1 agonist: 0.8

Results for Cn1cc(CNC(=O)COc2ccc(Cl)cc2Cl)cn1 ?
D1 antag: 5.3; D1 potentiator: -3.6; TRHR ag: -0.9; TRHR PAM: 7.5; D1 agonist: 5.9

What do the screens show for `O=C(NCCc1ccccc1)c1nnc(Cc2cccc(F)c2)o1`?
D1 antag: 4.9; D1 potentiator: -0.2; TRHR ag: -0.3; TRHR PAM: -3.9; D1 agonist: 37.8*

How did Cc1ccc(-c2noc(C3CC(=O)N(c4ccc5c(c4)OCCO5)C3)n2)cc1 (stereo unspecified) do in these assays?
D1 antag: -10.0; D1 potentiator: -7.3; TRHR ag: 0.4; TRHR PAM: 8.9; D1 agonist: 14.3

How did Cc1cccc(N2CC(c3nc4ccccc4n3CCC3CCCCC3)CC2=O)c1 (stereo unspecified) do in these assays?
D1 antag: 7.5; D1 potentiator: -3.6; TRHR ag: 0.7; TRHR PAM: 1.8; D1 agonist: 3.2

What do the screens show for `O=C(Nc1cccnc1)c1cc2nc(C3CC3)cc(C(F)(F)F)n2n1`?
D1 antag: -31.0*; D1 potentiator: -0.7; TRHR ag: -0.2; TRHR PAM: 2.9; D1 agonist: -1.1

Results for CC(=O)N1c2ccc(S(=O)(=O)NCC3CCC(C(=O)Nc4cc(C)ccc4C)CC3)cc2CC1C (stereo unspecified) ?
D1 antag: -7.5; D1 potentiator: 0.5; TRHR ag: 0.3; TRHR PAM: -2.6; D1 agonist: 0.7
